Experimental data published in PubChem BioAssay (NCATS).
Results filed as inconclusive are left out. The source made the active and inactive calls. Calls follow the shape of the dose curve; as a rule, active = well fitted inhibition curve with a large enough effect; inconclusive = small, poorly fitted or top-dose-only effect; inactive = flat fitted curve, though single readings scatter.

molecular target: Dual specificity protein kinase CLK4 (Homo sapiens) (UniProt Q9HAZ1); assay: qHTS Assay for Inhibitors of CDC-like Kinase 4 (Kinase-Glo Assay) (AID 1770); conditions: recombinant Clk4, Kinase-Glo ATP depletion luminescence; series mostly up to 66.7 µM; activity, negative = inhibition: at the top concentration; also: nearly all actives have a fitted effect of over 65% in size
Sequence (Q9HAZ1 whole entry, looked up): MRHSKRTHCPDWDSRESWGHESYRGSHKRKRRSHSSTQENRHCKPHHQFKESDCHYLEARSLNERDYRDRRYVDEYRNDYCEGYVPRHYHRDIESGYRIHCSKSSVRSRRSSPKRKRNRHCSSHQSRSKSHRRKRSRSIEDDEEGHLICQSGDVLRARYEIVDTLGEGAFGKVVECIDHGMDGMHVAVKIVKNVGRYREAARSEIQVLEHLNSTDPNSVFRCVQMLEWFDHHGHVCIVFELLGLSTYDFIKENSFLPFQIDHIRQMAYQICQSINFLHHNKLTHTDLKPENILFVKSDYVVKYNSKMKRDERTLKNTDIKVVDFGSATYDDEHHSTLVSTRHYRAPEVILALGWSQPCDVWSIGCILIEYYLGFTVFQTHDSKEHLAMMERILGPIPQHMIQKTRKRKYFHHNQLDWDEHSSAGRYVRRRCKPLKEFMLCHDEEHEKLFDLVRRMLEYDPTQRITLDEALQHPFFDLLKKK
Experimental: NIH Molecular Libraries Probe Production Centers Network [MLPCN] NIH Chemical Genomics Center [NCGC] MLPCN Grant: 1R03MH084827-01 Assay Submitter (PI): Tom Misteli NCGC Assay Overview: Clk4 (Invitrogen, cat# PV3839) was assayed using ATP and the RS repeat peptide (AnaSpec cat # 61722) as substrates. Following the Clk4 reaction, the remaining ATP levels were detected using Promega Kinase-Glo technology wherein the remaining ATP from the kinase reaction is detected using Ultra-Glo luciferase and D-luciferin which generates a bioluminescence signal from the ATP. The positive control for the assay was TG003 (Sigma-Aldrich, cat# 300801-52-9) which has been described as an inhibitor of Clk 4[1].
NCGC Assay Protocol Summary: Two uL/well of substrate-buffer solution (100 uM RS peptide, 1 uM ATP, 25 mM Tris pH7.5, 10 mM MgCl2, 0.5 mM EGTA, 2.5 mM DTT, 0.01% Triton X-100 final concentration) was dispensed into 1536-well, assay plates (Greiner, solid white medium-binding plates) with Aurora Discovery BioRAPTR Flying Reagent Dispenser (FRD; Beckton-Dickenson). Using a Kalypsys pin tool equipped with a 1536-pin tool, 23 nL of compound solution was transferred to the assay plate. One uL/ well Clk4-buffer solution (25 nM Clk4, 25 mM Tris pH 7.5, 10 mM MgCl2, 0.5 mM EGTA, 2.5 mM DTT, 0.01% Triton X-100, final concentrations) was then added using the FRD yielding a total kinase reaction volume of 3 uL/ well. After 4.5 hours of room temperature incubation, 3 uL Kinase-Glo reagent was added for a final assay volume of 6 uL/ well. Luminescence was detected with the ViewLux plate reader (Perkin Elmer, Waltham, MA) after 5 min incubation using a 5 second exposure time and 2x binning.
% is scaled to controls: 0 for no effect and ±100 for the full control effect; potency is read from the fitted curve at half-maximal effect.

Potency, active:
COc1cccc(-c2nc(N(C)Cc3ccco3)c3ccccc3n2)c1 12.6 µM
COc1ccccc1CNc1ncncc1-c1ccc(C(=O)N(C)C)cc1 12.6 µM
COc1cccc(-c2nccc(NCc3ccc(OC)cc3OC)n2)c1 31.6 µM
COc1ccc(CNc2ncnc3ccc(-c4ccc5c(c4)OCO5)cc23)c(OC)c1 1.41 µM
N#Cc1cccc(-c2nccc(-n3ccnc3)n2)c1 8.91 µM
Cc1cnc(CNc2cc(-c3ccc(N(C)C)cc3)ncn2)cn1 5.01 µM
Cc1cccc(CNc2ccnc(-c3cccc(C#N)c3)n2)c1 11.2 µM
c1cncc(-c2ccc3ncnc(NC4CCNCC4)c3c2)c1 14.1 µM
CNc1nc(-c2ccccc2C)nc2ccccc12 12.6 µM
COc1ccccc1CNc1ncnc2ccc(-c3ccccc3C#N)cc12 6.31 µM
Cc1cnc(CNc2cc(-c3ccc(C(=O)N(C)C)cc3)ncn2)cn1 12.6 µM
Cc1ccccc1-c1nc(N(C)Cc2ccco2)c2ccccc2n1 20 µM
Cc1ccccc1-c1ccc2ncnc(N(C)C)c2c1 15.8 µM
c1cn(-c2cc(-c3ccc4c(c3)OCO4)ncn2)cn1 3.16 µM
Cc1noc(C)c1-c1nccc(NCc2cccs2)n1 22.4 µM

activity, negative = inhibition, inactive:
CC(=O)NCCNc1ncncc1-c1ccccc1CN(C)C -17.7%
CN1CCN(c2ncc3ncc(=O)n(Cc4ccc(F)cc4)c3n2)CC1 -11.2%
Cc1cccc(CNc2ccnc(-c3ccccc3Cl)n2)c1 -4.79%
CN(C)c1ncc2nc(-c3cccs3)c(=O)n(C)c2n1 -6.57%
COc1ncc2nc(-c3cn(C)c4ccccc34)c(=O)n(CCC#N)c2n1 -6.88%
COCCn1c(=O)c(CCc2ccccc2)nc2cnc(Oc3ccc(OC)cc3)nc21 -2.35%
COc1cccc(Nc2ncc3nc(-c4cc(F)cc(F)c4)c(=O)n(C[C@H]4CCCO4)c3n2)c1 -14.1%
COCCn1c(=O)c(-c2ccc(Cl)cc2)nc2cnc(N3CCOCC3)nc21 -0.54%
Cn1cc(-c2nc3cnc(N4CCNCC4)nc3n(Cc3ccc(F)cc3)c2=O)c2ccccc21 1.27%
CN(C)c1ncc2nc(-c3ccc(F)cc3)c(=O)n(-c3ccccc3)c2n1 -6.62%
CN1CCN(c2ncc3nc(-c4ccccc4)c(=O)n(C4CC4)c3n2)CC1 -12.3%
COc1ncc2nc(-c3ccc(Cl)cc3)c(=O)n(C)c2n1 -2.32%
COc1ncc2nc(CCc3ccccc3)c(=O)n(CCc3ccccc3)c2n1 1.73%
COc1cccc(Cn2c(=O)cnc3cnc(OC)nc32)c1 -21%
COCCn1c(=O)c(-c2cc(F)cc(F)c2)nc2cnc(N(C)C)nc21 0.448%
CN(C)C(=O)c1ccc(-c2cncnc2NCc2cccnc2)cc1 -18.6%
COCCn1c(=O)c(-c2ccccc2)nc2cnc(Nc3cccc(OC)c3)nc21 -14.8%
COCCn1c(=O)c(-c2ccc(OC)cc2)nc2cnc(N3CCOCC3)nc21 -7.51%
COc1ncc2nc(-c3cn(C)c4ccccc34)c(=O)n(CCc3ccccc3)c2n1 -1.42%
O=c1c(-c2cc(F)cc(F)c2)nc2cncnc2n1Cc1ccccc1Cl -3.01%
CN(Cc1ccco1)c1ncncc1-c1ccccc1C(F)(F)F -4.33%
COc1cccc(Nc2ncc3nc(-c4ccccc4)c(=O)n(C)c3n2)c1 -11.9%
O=c1c(-c2ccc(F)cc2)nc2cnc(N3CCOCC3)nc2n1CCc1ccccc1 -8.37%
Cn1c(=O)c(-c2ccccc2)nc2cnc(Nc3ccccc3)nc21 -8.5%
O=c1c(-c2cccs2)nc2cnc(N3CCNCC3)nc2n1C1CC1 -20.2%
